According to PubChem BioAssay (Tox21):
Results filed as inconclusive are left out. Entries that show only a call come without a potency. Activity calls are given as the source filed them. Unless noted, calls follow the shape of the full dose curve.

What was measured:
[1] = Nuclear factor erythroid 2-related factor 2/antioxidant responsive element (Nrf2/ARE) small molecule agonists: qHTS cell viability counter screen in human keratinocytes (AID 1919968; active = well fitted curve in the direction sought with a large enough effect in the repeat runs; an effect the other way counts as inactive or inconclusive; also: nearly all actives have a fitted effect of over 55% in size; also: potency is read from the fitted curve at half-maximal effect)
Procedure, shortened: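 In human HaCaT keratinocytes stably expressing an ARE-driven luciferase, compound exposure lasted 23 h at 37 C under 5% CO2. Viable cells are quantified with a protease-based fluorogenic reagent (CellTiter-Fluor) read 1 h after addition.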

[2] = molecular target: Gonadotropin-releasing hormone receptor (Homo sapiens) (UniProt P30968); assay: Human gonadotropin-releasing hormone receptor (GnRHR) small molecule agonists, calcium flux assay in GnRHR-HEK293 cells (AID 1920063); also: nearly all actives have a fitted effect of over 35% in size
Chain of Gonadotropin-releasing hormone receptor (Homo sapiens) (P30968 whole entry, looked up): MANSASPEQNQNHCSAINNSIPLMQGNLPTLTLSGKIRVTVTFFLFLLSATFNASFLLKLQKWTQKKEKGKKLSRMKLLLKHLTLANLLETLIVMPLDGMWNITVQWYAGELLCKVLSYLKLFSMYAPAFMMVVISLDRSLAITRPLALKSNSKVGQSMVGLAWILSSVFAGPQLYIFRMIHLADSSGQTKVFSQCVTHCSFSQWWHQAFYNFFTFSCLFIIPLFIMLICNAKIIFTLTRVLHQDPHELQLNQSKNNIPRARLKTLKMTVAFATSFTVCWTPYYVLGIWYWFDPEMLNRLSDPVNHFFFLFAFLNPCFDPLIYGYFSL
Procedure, shortened: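 Intracellular calcium rise is the read-out: engineered human GnRHR HEK293 cells, dye-loaded, are exposed to DMSO-dissolved compounds and fluorescence at Ex/Em 480/540 is tracked for 3 min.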

[3] = molecular target: KiSS-1 receptor (Homo sapiens) (UniProt Q969F8); assay: Human kisspeptin (KISS1R) small molecule agonists, calcium flux assay in KISS1R-HEK293 cells (AID 1920064; active = well fitted curve in the direction sought with a large enough effect in the repeat runs; an effect the other way counts as inactive or inconclusive)
Chain of KiSS-1 receptor (Homo sapiens) (Q969F8 whole entry, looked up): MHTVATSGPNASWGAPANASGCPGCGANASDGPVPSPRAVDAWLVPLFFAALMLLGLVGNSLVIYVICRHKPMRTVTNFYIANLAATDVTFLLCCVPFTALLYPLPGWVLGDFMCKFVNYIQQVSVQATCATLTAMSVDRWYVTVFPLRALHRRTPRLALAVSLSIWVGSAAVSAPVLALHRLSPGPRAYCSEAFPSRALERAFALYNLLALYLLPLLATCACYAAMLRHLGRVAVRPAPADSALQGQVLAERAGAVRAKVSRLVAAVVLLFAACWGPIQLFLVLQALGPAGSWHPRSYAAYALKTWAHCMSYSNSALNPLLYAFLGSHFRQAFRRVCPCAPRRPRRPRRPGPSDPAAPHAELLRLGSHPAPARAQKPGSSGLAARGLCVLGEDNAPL
Procedure, shortened: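 Concentration-response testing used 15 concentrations in triplicate on human KISS1R-expressing HEK293 cells. Calcium-dependent fluorescence (Ex/Em 480/540) was followed kinetically for 3 min after compound transfer.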

[4] = G protein-coupled receptor (GPCR) small molecule agonists, calcium flux assay: HEK293 wild type cell line counter screen (AID 1920065)
Procedure, shortened: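 Fluorescence intensity signals activation. After overnight (18 h) culture and a 1 h calcium dye load at 37 C, compounds are added by pin tool and the plate read at 480/540 nm for 3 min in 1 s steps.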

[5] = p53 small molecule agonists, cell-based qHTS assay with rat liver microsomes (AID 1963578)
Procedure, shortened: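 With rat liver microsomes and NADPH present (0.5 mg/mL final each), p53RE-bla cells are treated with compound for 16 h at 37 C. LiveBLAzer detection mixture is then applied for 2 h at room temperature in the dark.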

[6] = p53 small molecule agonists, cell-based qHTS assay with human liver microsomes: qHTS cell viability counter screen (AID 1963579); also: nearly all actives have a fitted effect of over 45% in size; also: potency is read from the fitted curve at half-maximal effect
Procedure, shortened: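 In this multiplexed counter screen, the reporter plates were subsequently treated with CellTiter-Glo so that cell viability, reflected by luminescence, could be recorded for p53RE-bla cells dosed 16 h with compounds under microsomal activation (HLM and NADPH).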

[7] = p53 small molecule agonists, cell-based qHTS assay: qHTS cell viability counter screen (AID 1963581); also: nearly all actives have a fitted effect of over 45% in size; also: potency is read from the fitted curve at half-maximal effect
Procedure, shortened: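 Luminescence from CellTiter-Glo, reflecting ATP content, serves as the cytotoxicity measure; it is taken after the 2 h reporter substrate step in HCT-116 p53RE-bla cells dosed for 16 h at 37 C.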

[8] = p53 small molecule agonists, cell-based qHTS assay (AID 1963582; active = well fitted activation curve with a large enough effect in the signal ratio in the repeat runs, not every such curve was filed as active; the % refers to the signal ratio)
Procedure, shortened: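 After plating, p53RE-bla cells sat 5 h in the incubator; compounds or DMSO vehicle were pinned in; a 16 h incubation at 37 C followed; FRET substrate was added and, 2 h later at RT, fluorescence was measured.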

[9] = molecular target: 5-hydroxytryptamine receptor 2A (Homo sapiens) (UniProt P28223); assay: 5-hydroxytryptamine receptor 2A (HTR2A) small molecule antagonists, cell-based qHTS assay (AID 1963586); also: nearly all actives have a fitted effect of over 45% in size
Chain of 5-hydroxytryptamine receptor 2A (Homo sapiens) (P28223 whole entry, looked up): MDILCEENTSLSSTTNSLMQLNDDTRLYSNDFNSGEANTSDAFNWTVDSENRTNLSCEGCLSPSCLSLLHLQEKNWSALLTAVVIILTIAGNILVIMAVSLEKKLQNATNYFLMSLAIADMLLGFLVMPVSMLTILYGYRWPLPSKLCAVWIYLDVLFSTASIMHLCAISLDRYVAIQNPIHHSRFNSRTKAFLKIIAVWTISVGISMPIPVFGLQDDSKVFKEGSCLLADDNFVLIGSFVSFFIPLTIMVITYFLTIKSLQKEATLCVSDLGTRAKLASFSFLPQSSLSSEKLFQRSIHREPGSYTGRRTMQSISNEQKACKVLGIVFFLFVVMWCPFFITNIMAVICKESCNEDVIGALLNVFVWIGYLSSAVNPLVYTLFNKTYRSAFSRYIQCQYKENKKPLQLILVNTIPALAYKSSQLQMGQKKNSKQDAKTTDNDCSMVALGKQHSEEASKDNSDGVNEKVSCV
Procedure, shortened: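 CHO cells stably expressing human HTR2A were plated for 18 h at 37 C, then loaded with calcium dye for 1 h. Compounds were preincubated 5 min at room temperature before DOI (4 nM solution) was added. Kinetic fluorescence was read for 3 min.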

[10] = molecular target: 5-hydroxytryptamine receptor 2A (Homo sapiens) (UniProt P28223); assay: 5-hydroxytryptamine receptor 2A (HTR2A) small molecule agonists, cell-based qHTS assay (AID 1963587); also: nearly all actives have a fitted effect of over 30% in size
Procedure, shortened: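 Kinetic calcium-flux fluorescence (2 min, 1 sec intervals) after compound addition in agonist mode. HTR2A-CHO cells were cultured 18 h, then dye-loaded 1 h at 37 C.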

[11] = molecular target: Muscarinic acetylcholine receptor M1 (Homo sapiens) (UniProt P11229); assay: Cholinergic receptor muscarinic 1 (CHRM1) small molecule antagonists, cell-based qHTS assay (AID 1963588); also: nearly all actives have a fitted effect of over 40% in size
Chain of Muscarinic acetylcholine receptor M1 (Homo sapiens) (P11229 whole entry, looked up): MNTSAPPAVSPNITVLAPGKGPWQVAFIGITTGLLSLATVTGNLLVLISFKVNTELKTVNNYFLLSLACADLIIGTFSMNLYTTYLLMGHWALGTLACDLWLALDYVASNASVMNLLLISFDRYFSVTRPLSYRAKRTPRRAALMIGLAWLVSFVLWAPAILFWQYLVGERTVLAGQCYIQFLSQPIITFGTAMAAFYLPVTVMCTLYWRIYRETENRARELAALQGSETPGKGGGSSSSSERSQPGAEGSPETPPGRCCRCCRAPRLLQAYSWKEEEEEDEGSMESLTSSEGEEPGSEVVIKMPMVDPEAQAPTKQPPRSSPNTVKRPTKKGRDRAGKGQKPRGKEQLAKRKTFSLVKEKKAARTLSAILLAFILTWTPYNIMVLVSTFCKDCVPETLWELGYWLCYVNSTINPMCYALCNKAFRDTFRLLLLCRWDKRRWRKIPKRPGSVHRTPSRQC
Procedure, shortened: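 Compounds were tested at 15 concentrations in three independent runs. Dye-loaded CHRM1-CHO cells were exposed 5 min at room temperature before stimulation by acetylcholine added at 50nM. Intracellular calcium was read kinetically on FDSS for 3 min.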

[12] = molecular target: Muscarinic acetylcholine receptor M1 (Homo sapiens) (UniProt P11229); assay: Cholinergic receptor muscarinic 1 (CHRM1) small molecule agonists, cell-based qHTS assay (AID 1963589); also: nearly all actives have a fitted effect of over 35% in size
Procedure, shortened: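 Fluorescent calcium dye reports M1 activation in stably transfected CHO cells. Compounds, 15 concentrations, added after 1 h dye loading at 37 C; kinetic reading at 1 sec intervals.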

[13] = cAMP Responsive Elements (CRE) small molecule agonists, cell-based qHTS assay (AID 1963590)
Procedure, shortened: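 Compound exposure lasted 3 h at 37 C/5% CO2 in CRE-bla HEK 293T cells grown in assay medium with 10% dialyzed FBS and 25 mM HEPES. Reporter signal came from LiveBLAzer B/G FRET substrate, 2 h, room temperature.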

[14] = cAMP Responsive Elements (CRE) small molecule antagonists, cell-based qHTS assay (AID 1963591; active = well fitted inhibition curve with a large enough effect in the signal ratio in the repeat runs, not every such curve was filed as active; the % refers to the signal ratio)
Procedure, shortened: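 Stimulation used NKH477 at a final 0.25 uM for 3 h in compound-treated CRE-bla HEK293T cells, seeded 18 h beforehand. Reporter activity was measured with LiveBLAzer B/G FRET substrate after 2 h at room temperature.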

[15] = molecular target: Beta-2 adrenergic receptor (Homo sapiens) (UniProt P07550); assay: Adrenergic beta2 receptor (ADRB2) small molecule antagonists, cell-based qHTS assay (AID 1963592); also: nearly all actives have a fitted effect of over 50% in size; also: potency is read from the fitted curve at half-maximal effect
Chain of Beta-2 adrenergic receptor (Homo sapiens) (P07550 whole entry, looked up): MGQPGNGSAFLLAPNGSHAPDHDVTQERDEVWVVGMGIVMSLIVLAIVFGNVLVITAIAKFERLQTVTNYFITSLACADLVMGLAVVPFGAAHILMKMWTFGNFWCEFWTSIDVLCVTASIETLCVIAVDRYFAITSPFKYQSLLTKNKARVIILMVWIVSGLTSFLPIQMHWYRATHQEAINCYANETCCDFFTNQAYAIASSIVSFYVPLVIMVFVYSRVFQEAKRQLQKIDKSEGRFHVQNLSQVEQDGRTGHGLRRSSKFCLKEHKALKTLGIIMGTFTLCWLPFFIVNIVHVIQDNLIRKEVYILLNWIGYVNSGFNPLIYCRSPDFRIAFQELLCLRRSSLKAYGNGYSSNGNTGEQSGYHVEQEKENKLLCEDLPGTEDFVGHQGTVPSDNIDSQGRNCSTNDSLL
Procedure, shortened: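 Assay format: CHO-ADRB2 cells, 18-20hr seeding at 37C/5% CO2, then compound plus 1nM isoproterenol agonist mix for 0.5hr RT. Homogeneous time-resolved fluorescence cAMP detection after 1hr, expressed as 665/615 nm ratio.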

[16] = molecular target: Beta-2 adrenergic receptor (Homo sapiens) (UniProt P07550); assay: Adrenergic beta2 receptor (ADRB2) small molecule agonists, cell-based qHTS assay (AID 1963593);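 also: CHO cells stably overexpressing human ADRB2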
Procedure, shortened: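 CHO cells stably over-expressing ADRB2 were plated overnight at 37C, then dosed with compounds plus a stimulation mix containing 100uM IBMX and 25uM Ro-20-1724 for 0.5hr at room temperature. cAMP was measured by HTRF competition, 1hr.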

[17] = molecular target: D(2) dopamine receptor (Homo sapiens) (UniProt P14416); assay: Dopamine D2 receptor (DRD2) small molecule agonists, cell-based qHTS assay (AID 1963594); also: nearly all actives have a fitted effect of over 35% in size
Chain of D(2) dopamine receptor (Homo sapiens) (P14416 whole entry, looked up): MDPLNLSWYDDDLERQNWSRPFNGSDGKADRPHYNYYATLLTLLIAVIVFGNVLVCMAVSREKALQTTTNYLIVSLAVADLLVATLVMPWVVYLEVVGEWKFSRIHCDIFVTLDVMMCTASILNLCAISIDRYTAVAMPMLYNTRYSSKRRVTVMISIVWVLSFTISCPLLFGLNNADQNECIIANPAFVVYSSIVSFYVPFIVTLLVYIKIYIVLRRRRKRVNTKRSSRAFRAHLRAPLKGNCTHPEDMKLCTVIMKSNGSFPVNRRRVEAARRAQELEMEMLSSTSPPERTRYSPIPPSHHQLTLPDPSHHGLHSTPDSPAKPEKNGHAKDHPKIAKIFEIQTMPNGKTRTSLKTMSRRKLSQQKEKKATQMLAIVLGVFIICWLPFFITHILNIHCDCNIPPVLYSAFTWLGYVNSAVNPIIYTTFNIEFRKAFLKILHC
Procedure, shortened: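 cAMP accumulation in DRD2-HEK293 cells measured by HTRF after 1 h detection; compounds added 10 min before NKH477 (200nM […]) forskolin-analogue stimulation, 30 min at room temperature, with Ro20-1724 present at 0.1 mM final.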

[18] = molecular target: D(2) dopamine receptor (Homo sapiens) (UniProt P14416); assay: Dopamine D2 receptor (DRD2) small molecule antagonists, cell-based qHTS assay (AID 1963595; active = well fitted inhibition curve with a large enough effect in the signal ratio in the repeat runs, with a control signal flat; the % refers to the signal ratio; also: potency is read from the fitted curve at half-maximal effect)
Procedure, shortened: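 DRD2-HEK293; 0.1 mM Ro20-1724; cpd 10 min RT; NKH477 200 nM + quinpirole 12 nM, 30 min RT; HTRF cAMP (cAMP-d2/anti-cAMP cryptate), 665/620 nm ratio after 1 h.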

[19] = p53 small molecule agonists, cell-based qHTS assay with rat liver microsomes: qHTS cell viability counter screen (AID 1963580); also: nearly all actives have a fitted effect of over 45% in size; also: potency is read from the fitted curve at half-maximal effect
Procedure, shortened: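 Cytotoxicity counter screen: intracellular ATP read by CellTiter-Glo luminescence in the p53 reporter wells. HCT-116 p53RE-bla cells were treated for 16 h at 37 C alongside rat liver microsomes and NADPH, each 0.5 mg/mL final.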

[20] = p53 small molecule agonists, cell-based qHTS assay with human liver microsomes (AID 1963577);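 also: p53 response element beta-lactamase reporter cells with liver microsomes plus NADPH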
Procedure, shortened: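 16 h, 37 C exposure of p53RE-bla cells to compounds with human liver microsomes and NADPH (0.5 mg/mL final each); detection via LiveBLAzer mixture, 2 h dark at room temperature.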

| SMILES | Potency [1] | Potency [2] | Potency [3] | Potency [4] | Potency [5] | Potency [6] | Potency [7] | Potency [8] | Potency [9] | Potency [10] | Potency [11] | Potency [12] | Potency [13] | Potency [14] | Potency [15] | Potency [16] | Potency [17] | Potency [18] | Potency [19] | Potency [20] |
| --- | --- | --- | --- | --- | --- | --- | --- | --- | --- | --- | --- | --- | --- | --- | --- | --- | --- | --- | --- | --- |
| NO | inactive | inactive | inactive | inactive | inactive | inactive | inactive | inactive | inactive | inactive | inactive | inactive | inactive | inactive | inactive | inactive | inactive | inactive |  |  |
| CCC(=O)Oc1ccc(/C(CC)=C(\CC)c2ccc(OC(=O)CC)cc2)cc1 | inactive | inactive | inactive | inactive | inactive |  | inactive |  |  | inactive | inactive | inactive | inactive | inactive | inactive |  | inactive | inactive |  |  |
| c1cnc(N2CCN(Cc3ccc4c(c3)OCO4)CC2)nc1 | inactive | inactive | inactive | inactive | inactive |  | inactive | inactive | inactive | inactive | inactive | inactive | inactive | inactive | inactive |  |  | inactive | inactive |  |
| c1ccc2sc(SN3CCOCC3)nc2c1 | inactive | inactive | inactive | inactive | inactive | inactive | inactive | inactive | inactive | inactive | inactive | inactive | inactive | inactive | inactive | inactive | inactive | inactive | inactive |  |
| CCN(CCC#N)c1ccccc1 | inactive | inactive | inactive | inactive |  | inactive | inactive |  | inactive | inactive | inactive | inactive | inactive | inactive | inactive | inactive | inactive | inactive | inactive |  |
| OCCOCC#CCOCCO | inactive | inactive | inactive | inactive | inactive | inactive | inactive | inactive | inactive | inactive | inactive | inactive | inactive |  | inactive |  | inactive | inactive |  |  |
| Cn1c(=O)c2c(ncn2CCO)n(C)c1=O | inactive | inactive | inactive | inactive |  | inactive | inactive |  | inactive | inactive | inactive | inactive | inactive | inactive | inactive |  |  |  | inactive |  |
| O=C(CCCN1CCN(c2ccc(F)cc2)CC1)NC1c2ccccc2CSc2ccccc21 (configuration not stated) | inactive | inactive | inactive | inactive |  | inactive | inactive | inactive |  | inactive |  | inactive |  |  | 7.5 µM (active) |  | inactive |  | inactive |  |
| O=C1Nc2ccc([N+](=O)[O-])cc2C1=O | inactive | inactive | inactive | inactive | inactive | inactive | inactive | inactive | inactive |  | inactive | inactive | inactive |  |  |  |  |  | inactive |  |
| Cc1ccc([N+](=O)[O-])c(N)c1 | inactive | inactive | inactive | inactive | inactive |  | inactive |  | inactive | inactive | inactive | inactive | inactive |  | inactive | inactive | inactive | inactive | inactive |  |
| C=C[Si](OC(C)=O)(OC(C)=O)OC(C)=O | inactive | inactive | inactive | inactive | inactive |  | inactive |  | inactive | inactive | inactive | inactive | inactive | inactive | inactive | inactive | inactive | inactive |  |  |
| N[C@@H](CS)C(=O)O | inactive | inactive | inactive | inactive | inactive | inactive | inactive | inactive | inactive | inactive | inactive | inactive | inactive | inactive | inactive |  | inactive |  | inactive |  |
| CC(C)(C)CC(C)(C)c1ccc(O)c(Cc2ccc(Cl)cc2Cl)c1 | 8.41 µM (active) | inactive | inactive | inactive | inactive | inactive | 8.9 µM (active) |  | inactive | inactive | inactive | inactive |  |  | inactive | inactive |  |  | inactive |  |
| Oc1ccc2c(c1)-c1ccccc1C2 | inactive | inactive | inactive | inactive | inactive | inactive |  | inactive | inactive | inactive | inactive | inactive | inactive |  | inactive |  | inactive | inactive | inactive |  |
| CC(=O)Oc1cccc(C)c1 | inactive | inactive | inactive | inactive | inactive |  | inactive | inactive | inactive |  | inactive | inactive | inactive | inactive | inactive | inactive | inactive | inactive | inactive |  |
| CC(C)NCC(O)COc1ccc(CCOCC2CC2)cc1 (configuration not stated) | inactive | inactive | inactive | inactive | inactive | inactive | inactive | inactive |  | inactive | inactive | inactive | inactive |  |  |  |  | inactive | inactive |  |
| CCN(CCCc1ccccc1)CCCc1ccccc1 | inactive | inactive | inactive | inactive | inactive |  |  | inactive |  | inactive |  | inactive |  |  | inactive |  |  |  | inactive |  |
| COc1cc(C(=O)NC2CCN(C)CC2)ccc1Nc1ncc2c(n1)N(C1CCCC1)CC(F)(F)C(=O)N2C | 28.1 µM (active) | inactive | inactive | inactive |  | 16.7 µM (active) |  |  | inactive | inactive |  |  |  |  | inactive | inactive | inactive | 49.9 µM (active) | 37.4 µM (active) | inactive |
